Molecules are shown by their SMILES. Records with an inconclusive call do not appear. Entries that show only a call come without a potency. Calls of active or inactive are those of the source. Calls come from the whole dose curve.

Sequence of D(2) dopamine receptor (Homo sapiens) (P14416 whole entry, looked up): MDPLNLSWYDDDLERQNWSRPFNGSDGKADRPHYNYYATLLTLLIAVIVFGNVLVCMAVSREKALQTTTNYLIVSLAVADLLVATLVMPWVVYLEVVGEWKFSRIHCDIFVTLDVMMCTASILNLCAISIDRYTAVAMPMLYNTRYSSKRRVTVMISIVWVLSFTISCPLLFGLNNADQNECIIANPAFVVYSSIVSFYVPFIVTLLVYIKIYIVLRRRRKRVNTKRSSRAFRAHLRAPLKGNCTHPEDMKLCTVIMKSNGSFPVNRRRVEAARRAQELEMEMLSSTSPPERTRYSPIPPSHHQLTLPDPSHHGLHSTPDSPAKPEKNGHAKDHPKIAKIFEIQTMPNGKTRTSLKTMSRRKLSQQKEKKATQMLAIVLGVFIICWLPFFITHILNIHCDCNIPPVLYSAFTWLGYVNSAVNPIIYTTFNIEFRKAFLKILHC

In one assay the target is Beta-2 adrenergic receptor (Homo sapiens) (UniProt P07550). As to the kind of experiment: Adrenergic beta2 receptor (ADRB2) small molecule antagonists, cell-based qHTS assay (AID 1963592). Note: nearly all actives have a fitted effect of over 50% in size. As to conditions: CHO-ADRB2 cells, isoproterenol-stimulated cAMP HTRF ratio, 0.5 h; series mostly up to 92.4 µM. In a few lines: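 Assay format: CHO-ADRB2 cells, 18-20hr seeding at 37C/5% CO2, then compound plus 1nM isoproterenol agonist mix for 0.5hr RT. Homogeneous time-resolved fluorescence cAMP detection after 1hr, expressed as 665/615 nm ratio.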
Sequence of Beta-2 adrenergic receptor (Homo sapiens) (P07550 whole entry, looked up): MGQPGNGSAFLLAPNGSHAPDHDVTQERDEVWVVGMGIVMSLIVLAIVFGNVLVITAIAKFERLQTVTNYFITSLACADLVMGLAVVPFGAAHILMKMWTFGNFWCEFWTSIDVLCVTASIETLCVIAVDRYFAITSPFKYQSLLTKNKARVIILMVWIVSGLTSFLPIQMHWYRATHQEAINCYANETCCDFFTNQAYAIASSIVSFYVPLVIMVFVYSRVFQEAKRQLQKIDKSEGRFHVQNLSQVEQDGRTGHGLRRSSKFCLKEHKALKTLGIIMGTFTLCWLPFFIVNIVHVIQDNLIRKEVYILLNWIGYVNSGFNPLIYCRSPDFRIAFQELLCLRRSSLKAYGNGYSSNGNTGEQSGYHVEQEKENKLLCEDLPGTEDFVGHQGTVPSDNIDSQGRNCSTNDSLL
In general terms: Quantitative high-throughput screening tests each substance at several concentrations.
Consider `ClCBr`, for which the Potency entry was “inactive”.

As for `C#CC(C)(C)O`, the Potency entry is “inactive”.

In the case of `Brc1cccc(-c2ccccc2)c1`, the Potency result was “inactive”.

Turning to `CC[N+]1(CCOC(=O)C(O)(c2ccccc2)c2ccccc2)CCCCC1`, the Potency result was “inactive”.

Take `CCCCOC(=O)c1ccccc1N`: the Potency entry is “inactive”.

As for `ClCCCCBr`, the Potency result is “inactive”.

Turning to `CC(C)CC(N(C)C)C1(c2ccc(Cl)cc2)CCC1` (centres undefined), the Potency result is “inactive”.

In the case of `C[N+]1(CCC(C(N)=O)(c2ccccc2)c2ccccc2)CCCCC1`, the Potency entry is “inactive”.

As for `ClCCCCCCCl`, the Potency result was “inactive”.

For the compound `CCNc1nc(NC(C)C(C)C)nc(SC)n1` (centres undefined), the Potency entry is “inactive”.

In the case of `CC1(C)COP(Oc2ccccc2)OC1`, the Potency result is “inactive”.

`CNC(=O)O/N=C(\C)SC`: the Potency result was “inactive”.

Take `C[C@H](N)C(=O)c1ccccc1`: the Potency result was “inactive”.

`O=C1OC(=O)C2C1C1(Cl)C(Cl)=C(Cl)C2(Cl)C1(Cl)Cl` (centres undefined): the Potency result is “inactive”.

As for `Nc1cc2c3c(c1)C(c1ccccc1)=N[C@@H](NC(=O)c1cccnc1)C(=O)N3CC2`, the Potency entry was “inactive”.

Turning to `O=C(Nc1ccc(F)cc1F)c1cccnc1Oc1cccc(C(F)(F)F)c1`, the Potency result was “inactive”.

In the case of `CC(C)C(Br)C(=O)NC(N)=O` (centres undefined), the Potency entry is “inactive”.

Consider `CCC1(c2cccc(O)c2)CCCCN(C)C1` (centres undefined), for which the Potency entry is “inactive”.

As for `Fc1ccc(C2(Cn3cncn3)OC2c2ccccc2Cl)cc1` (centres undefined), the Potency result is “inactive”.

With `O=C(O)[C@H](O)[C@@H](O)C(=O)O`, the Potency result is “inactive”.

Take `CN1C(=O)COc2c(C(=O)NC3CN4CCC3CC4)cc(Cl)cc21` (centres undefined): the Potency entry was “inactive”.

As for `COc1c2c(cc3c1OCO3)CCN(C)C2`, the Potency entry was “inactive”.

For the compound `O=[N+]([O-])c1cc(Cl)c(Cl)cc1Cl`, the Potency entry is “inactive”.

On to `ClC(Cl)C(Cl)(Cl)Cl`, for which the Potency result is “inactive”.

As for `c1ccc(Nc2ccc(Nc3ccccc3)cc2)cc1`, the Potency entry was “inactive”.

`Cc1ccn2nc(S(=O)(=O)Nc3c(F)cccc3F)nc2n1`: the Potency result was “inactive”.

With `CCCCC(CC)COP(=O)(Oc1ccccc1)Oc1ccccc1` (centres undefined), the Potency entry is “inactive”.

On to `C[C@]12CC[C@@H]3c4ccc(OC(=O)N(CCCl)CCCl)cc4CC[C@H]3[C@@H]1CC[C@@H]2O`, for which the Potency result was “inactive”.

With `CC(C)(N)Cc1ccc(Cl)cc1`, the Potency entry is “inactive”.

As for `N#Cc1c2ccccc2cc2ccccc12`, the Potency entry is “inactive”.

On to `N#Cc1c[nH]cc1-c1cccc2c1OC(F)(F)O2`, for which the Potency result was “inactive”.

As for `C=CC(=O)OCC`, the Potency result is “inactive”.

For `CNC(=O)O/N=C(\C)C(C)S(C)(=O)=O` (centres undefined), the Potency result was “inactive”.

Consider `Cc1ccc2cc3c(ccc4ccccc43)c3c2c1CC3`, for which the Potency entry was “inactive”.

Another assay has the same target. As to the kind of experiment: Adrenergic beta2 receptor (ADRB2) small molecule agonists, cell-based qHTS assay (AID 1963593).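 Note: CHO cells stably overexpressing human ADRB2.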 As to conditions: CHO-ADRB2 cells, cAMP HTRF, 30 min; series mostly up to 92.4 µM. The procedure, abridged: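 CHO cells stably over-expressing ADRB2 were plated overnight at 37C, then dosed with compounds plus a stimulation mix containing 100uM IBMX and 25uM Ro-20-1724 for 0.5hr at room temperature. cAMP was measured by HTRF competition, 1hr.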
In the case of `C#CC(C)(C)O`, the Potency entry is “inactive”.

Take `Brc1cccc(-c2ccccc2)c1`: the Potency entry was “inactive”.

`ClCCCCBr`: the Potency result is “inactive”.

Take `O=S(=O)(Cl)c1ccccc1`: the Potency result is “inactive”.

For `ClCCCCCCCl`, the Potency result was “inactive”.

With `CNC(=O)O/N=C(\C)SC`, the Potency result is “inactive”.

`Nc1cc2c3c(c1)C(c1ccccc1)=N[C@@H](NC(=O)c1cccnc1)C(=O)N3CC2`: the Potency result was “inactive”.

Consider `CCC1(c2cccc(O)c2)CCCCN(C)C1` (centres undefined), for which the Potency entry was “inactive”.

On to `O=C(O)[C@H](O)[C@@H](O)C(=O)O`, for which the Potency result is “inactive”.

Turning to `COc1c2c(cc3c1OCO3)CCN(C)C2`, the Potency entry was “inactive”.

On to `Cc1cnc2c(C(=O)O)c(Cl)ccc2c1`, for which the Potency entry was “inactive”.

In the case of `CCCCC(CC)COP(=O)(Oc1ccccc1)Oc1ccccc1` (centres undefined), the Potency entry was “inactive”.

With `C[C@]12CC[C@@H]3c4ccc(OC(=O)N(CCCl)CCCl)cc4CC[C@H]3[C@@H]1CC[C@@H]2O`, the Potency entry is “inactive”.

For `CC(C)(N)Cc1ccc(Cl)cc1`, the Potency result was “inactive”.

Consider `C=CC(=O)OCC`, for which the Potency result is “inactive”.

For `CNC(=O)O/N=C(\C)C(C)S(C)(=O)=O` (centres undefined), the Potency result was “inactive”.

Consider `Cc1ccc2cc3c(ccc4ccccc43)c3c2c1CC3`, for which the Potency result is “inactive”.

For a further assay, the target named is D(2) dopamine receptor (Homo sapiens) (UniProt P14416). The experiment in a line: Dopamine D2 receptor (DRD2) small molecule agonists, cell-based qHTS assay (AID 1963594). Note: nearly all actives have a fitted effect of over 35% in size. Note: potency is the fitted concentration of half-maximal effect. The following applies: HEK293-DRD2 cAMP HTRF, agonist mode, 30 min; series mostly up to 92.4 µM. In a few lines:
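cAMP accumulation in DRD2-HEK293 cells measured by HTRF after 1 h detection; compounds added 10 min before NKH477 (200nM […]) forskolin-analogue stimulation, 30 min at room temperature, with Ro20-1724 present at 0.1 mM final.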
`ClCBr`: the Potency result was “inactive”.

`O=C1CN=C(c2ccccc2)c2cc([N+](=O)[O-])ccc2N1`: the Potency entry was “inactive”.

In the case of `C#CC(C)(C)O`, the Potency result is “inactive”.

On to `Brc1cccc(-c2ccccc2)c1`, for which the Potency result is “inactive”.

Regarding `ClCCCCBr`, the Potency entry is “inactive”.

As to `O=S(=O)(Cl)c1ccccc1`, the Potency entry is “inactive”.

As for `CC(C)CC(N(C)C)C1(c2ccc(Cl)cc2)CCC1` (centres undefined), the Potency result was “inactive”.

With `C[N+]1(CCC(C(N)=O)(c2ccccc2)c2ccccc2)CCCCC1`, the Potency entry is “inactive”.

As to `CCNc1nc(NC(C)C(C)C)nc(SC)n1` (centres undefined), the Potency entry is “inactive”.

For `CC1(C)COP(Oc2ccccc2)OC1`, the Potency result is “inactive”.

On to `CNC(=O)O/N=C(\C)SC`, for which the Potency entry is “inactive”.

In the case of `O=C1OC(=O)C2C1C1(Cl)C(Cl)=C(Cl)C2(Cl)C1(Cl)Cl` (centres undefined), the Potency entry is “inactive”.

In the case of `Nc1cc2c3c(c1)C(c1ccccc1)=N[C@@H](NC(=O)c1cccnc1)C(=O)N3CC2`, the Potency entry was “inactive”.

Consider `O=C(Nc1ccc(F)cc1F)c1cccnc1Oc1cccc(C(F)(F)F)c1`, for which the Potency entry is “inactive”.

As for `CC(C)C(Br)C(=O)NC(N)=O` (centres undefined), the Potency result is “inactive”.

As for `CCC1(c2cccc(O)c2)CCCCN(C)C1` (centres undefined), the Potency entry was “inactive”.

In the case of `O=C(O)[C@H](O)[C@@H](O)C(=O)O`, the Potency entry was “inactive”.

On to `CN1C(=O)COc2c(C(=O)NC3CN4CCC3CC4)cc(Cl)cc21` (centres undefined), for which the Potency entry was “inactive”.

For the compound `COc1c2c(cc3c1OCO3)CCN(C)C2`, the Potency was 6.68 µM (active).

On to `ClC(Cl)C(Cl)(Cl)Cl`, for which the Potency entry was “inactive”.

On to `Cc1cnc2c(C(=O)O)c(Cl)ccc2c1`, for which the Potency entry was “inactive”.

Turning to `Cc1ccn2nc(S(=O)(=O)Nc3c(F)cccc3F)nc2n1`, the Potency entry was “inactive”.

Consider `CCCCC(CC)COP(=O)(Oc1ccccc1)Oc1ccccc1` (centres undefined), for which the Potency result was “inactive”.

In the case of `C[C@]12CC[C@@H]3c4ccc(OC(=O)N(CCCl)CCCl)cc4CC[C@H]3[C@@H]1CC[C@@H]2O`, the Potency result is “inactive”.

Turning to `CC(C)(N)Cc1ccc(Cl)cc1`, the Potency result was “inactive”.

As to `N#Cc1c[nH]cc1-c1cccc2c1OC(F)(F)O2`, the Potency result was “inactive”.

For the compound `C=CC(=O)OCC`, the Potency result was “inactive”.

For the compound `CNC(=O)O/N=C(\C)C(C)S(C)(=O)=O` (centres undefined), the Potency result is “inactive”.

Source of the values: PubChem BioAssay (Tox21).
